Experimental data from PubChem BioAssay AID588549 (Broad Institute, 2011).
The campaign covered roughly 360,000 compounds. About 780 (0.22%) were called active. This excerpt belongs to a sample that is enriched for actives. Values without a mark were called inactive. Cut-off read from the data, not from the text of the source: active = inhibition above about 8.5% (passing the limit was not always enough); inconclusive = no clear call, values can overlap the other calls.

What follows are molecules tested on Mycobacterium tuberculosis FadD28 fatty-acid-AMP ligase (assay: inhibitors of FadD28 bisubstrate probe binding, primary screen, biochemical, fluorescence polarization, single point (AID 588549)). Details: at 12.5 µM, active compounds read high.

SMILES | inhibition
COc1cccc(/C=N/Nc2ccc(S(=O)(=O)Nc3ccccc3C(=O)O)cc2[N+](=O)[O-])c1O | 35.4% (active)
COc1ccc(C(=O)NCc2ccc(Cl)cc2)cc1S(=O)(=O)N1CCCC1 | 39.8% (active)
CS/C(=C\[N+](=O)[O-])Nc1ccc(C)cc1 | 2.23%
CCCCn1c(N)c(N2CCOCC2)c(=O)n(CC(=O)NCCc2ccccc2)c1=O | 0%
COCCNC(=O)CCCn1c(=O)c2ccccc2n(Cc2cccc([N+](=O)[O-])c2)c1=O | -2.03%
CCN1CC(CN(C)Cc2nc(-c3ccc(Cl)cc3)no2)CC1=O (centres undefined) | -0.366%
Oc1c(Cl)cc(Cl)c(Cl)c1Cc1c(O)c(Cl)cc(Cl)c1Cl | 65.8% (active)
COc1cc(CCC(=O)Nc2ccncc2Cl)cc(OC)c1OC | -0.965%
CCc1nc2c(OCCOc3ccccc3)cccn2c1N(C)C(=O)c1cccs1 | -4.76%
CS(=O)(=O)N(Cc1ccccc1)c1ccc(C(=O)NN=C2CCCCCC2)cc1 | -7.2%
O=Nc1c(O)cc(O)c2ccccc12 | -1.75%
CC(=O)c1c(N2CCN(c3ccc(F)cc3)CC2)nc(=S)n(-c2ccccc2)c1C | -1.67%
Cc1cccc(C)c1NC(=O)CS(=O)CC(=O)N1CCN(c2ccccc2)CC1 (centres undefined) | 0.692%
Nc1ncc(CN2CCCC(C(=O)Nc3ccc(-c4ccco4)cc3)C2)cn1 (centres undefined) | -5.68%
N#Cc1ccc(C(=O)OCC(=O)NC(=O)NC2CCCCC2)cc1 | -1.55%
Cc1ccc(O)c(-c2cc(C(=O)Nc3c(C)n(C)n(-c4ccccc4)c3=O)[nH]n2)c1 | -2.28%
COc1cccc(C2CC(c3ccccc3)=NN2S(=O)(=O)c2ccccc2)c1OC (centres undefined) | 9.71% (active)
CCCC(=O)Nc1ccc2c(c1)nc1n2CCSC1 | -0.77%
Cc1ccc(NC(=O)CN2C(=O)NC(C)(c3ccc(Cl)cc3)C2=O)c(Br)c1 (centres undefined) | -1.17%
COc1ccc(OC)c(S(=O)(=O)N(C)CC(=O)N2CCN(c3ccccc3)CC2)c1 | -3.85%
COc1ccccc1OCCC(=O)OCC(=O)NCc1ccccc1 | -1.13%
COc1cccc2c(O)cc(=O)n(C)c12 | -3.24%
CCC(C)(C)c1ccc(Oc2ccc(NC(=O)COC(=O)C3=COCCO3)cc2)cc1 | -2.88%
COc1ccc(N2C(=O)/C(=C/c3ccco3)C(=O)NC2=S)cc1 | 32.5% (active)
CCOC(=O)C(CC)/C(C)=N\NC(=O)c1cccc(C)c1 (centres undefined) | -0.964%
CC(=O)c1nn(-c2cccc(C(F)(F)F)c2)c(=O)[nH]c1=O | -2.32%
COc1cc(CNCc2ccc(OC)c3ccccc23)cc(OC)c1OC | -0.377%

SMILES | inhibition
COC(=O)c1ccc(CNC(=O)c2ccc(S(=O)(=O)N3CCCCCC3)cc2)cc1 | 1.15%
CO[C@@H]1[C@@H](OC(N)=O)[C@@H](O)C(Oc2ccc3c(O)c(NC(=O)c4ccc(O)c(CC=C(C)C)c4)c(=O)oc3c2C)OC1(C)C (some centres undefined) | -2.46%
Cn1c(=O)n(CCc2ccccc2)c(=O)c2c1nc1n2CCCN1c1ccccc1 | -3.89%
COC(=O)CCCCC1=CCC2C(=O)C=C(O)C2C1 (centres undefined) | -1.93%
O=C(Nc1cccc(-c2cccc(Cl)c2)c1)C1CCN(C2CCC2)CC1 | -25.6%
COc1cc(/C=C2/C(=O)NN(c3cccc(Cl)c3)C2=O)cc(Br)c1O | 14.2% (active)
COc1ccccc1NC(=O)CSc1nnc(Cn2nnc(-c3ccccc3)n2)n1-c1ccccc1 | -2.49%
Cc1noc(C)c1-c1ccc(C(=O)NCc2ccncc2)c2occc12 | -2.15%
CCOCN(C(=O)Cn1c(C(C)O)nc2ccccc21)c1c(C)cccc1CC (centres undefined) | -5.11%
O=C(O)c1ccc(N/N=C/c2cn(-c3ccccc3)nc2-c2cccs2)cc1 | 23.7% (active)
O=C1Nc2cc(Cl)c(Cl)cc2N(O)N1c1cc(Cl)cc(Cl)c1 | -1.95%
O=C(O)c1ccc(N/N=C/c2ccc3ncccc3c2)cc1 | -1.11%
CCCC1C(c2ccccc2)C(C#N)(C#N)C2(C#N)CC1(N)NC2=O (centres undefined) | -0.503%
CC1CCN(c2ccc(C(=O)Nc3nnc(C4CC4)s3)cc2[N+](=O)[O-])CC1 | -1.32%
COc1cccc2c1C(=O)c1c(O)c3c(c(O)c1C2=O)CC(O)(C(C)=NNC(=O)c1ccc(Cl)c(Cl)c1)CC3OC1CC(N)C(O)C(C)O1 (centres undefined) | 59.5% (active)
CCC(=O)Nc1nnc(S(=O)(=O)N(CC(C)C)c2ccccc2)s1 | -1.99%
O=C(Cc1ccc([N+](=O)[O-])cc1)NCCS(=O)(=O)N1CCN(c2ccccc2)CC1 | -0.717%
O=C(Cn1nnc(-c2ccccc2)n1)N/N=C/c1ccc(-c2ccc(Cl)cc2)o1 | -1.53%
COC(=O)[C@H](C(C)C)n1c(C)c(C(C)=O)c(C(C)=O)c1C | -1.13%
Cc1ccc(S(=O)(=O)N(C)c2ccc(OCC(=O)OCc3ccc(C#N)cc3)cc2)cc1 | -1.59%
Cc1ccc(N2CCN(S(=O)(=O)N(C)C)CC2)cc1Cl | 0.0335%
CCN(CC(=O)NCc1cccs1)C(=O)c1cccc(S(=O)(=O)Nc2ccccc2OC)c1 | -3.38%
O=C(NCCc1ccco1)c1ccc(OCc2cn3ccccc3n2)cc1 | -3.83%
C[C@H]([C@@H](O)[C@@H](O)[C@@H](C)C(C)(C)C)[C@H]1CC[C@H]2C3CC[C@H]4C[C@H](OS(=O)(=O)O)[C@@H](OS(=O)(=O)O)C[C@]4(C)[C@H]3CC[C@]12C (some centres undefined) | -4.53%
CC(C)CCN1NC2(CCC(C)CC2)NC1=S (centres undefined) | -3.86%
O=C(C1Cc2ccccc2CN1C(=O)c1ccco1)N1CCN(c2ccccc2)CC1 (centres undefined) | -0.0045%
O=C(O)c1ccccc1N=N/C(=N/Nc1cc(S(=O)(=O)O)ccc1O)c1ccccc1 | 8.82% (active)
